miR-21 act – qHTS Assay for Modulators of miRNAs and/orActivators of miR-21; 340,000 tested, under 10 active; Potency, µM (titrated, usually from 38.3 µM), without a hit: at the highest dose activity change, positive = activation, usual class: activators; HeLa miR-21 FLuc reporter, luciferase, 48 h; AID 2288, 2010;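 note: % of control where 0% means no effect; miR-21 action dims this reporter so a rising signal means less miR-21 action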
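Luminescence from a firefly luciferase reporter carrying a miR-21 binding site downstream, stably expressed under a CMV promoter in HeLa cells that make miR-21 endogenously, reports miRNA modulation after 48 h compound exposure up to approximately 40uM final.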
Sfp inh – qHTS Assay for Inhibitors of Bacillus subtilis Sfp phosphopantetheinyl transferase (PPTase). 4'-phosphopantetheinyl transferase ffp (Bacillus subtilis), Q9F4F7. Biochemical Sfp PPTase activity, qHTS. Potency, µM, inactives show largest response in the series, negative = inhibition, actives largely listed as inhibitors. 3.5% of 310,000 active. AID 1490, 2009;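 note: the enzyme is Sfp with the accession as filed and its product quenches rhodamine fluorescence; potency is the fitted concentration of half-maximal effect; 0% = enzyme reaction without inhibitor and -100% = no enzyme wells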
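After 15 min at room temperature with compound, 15 nM Sfp received 5 uM rhodamine-CoA plus 12.5 uM BHQ-2-ybbR (50 mM Hepes pH 7.6, 10 mM MgCl2). Rate came from the fluorescence difference over 30 min, ex 525/em 598 nm.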
G9a inh – qHTS Assay for Inhibitors of Histone Lysine Methyltransferase G9a. Histone-lysine N-methyltransferase EHMT2 (Homo sapiens), Q96KQ7. G9a H3K9 monomethylation, AlphaScreen, 2 h. Potency, µM (series often up to 102 µM), inactives show at the top dose activity, negative = inhibition, hits mostly inhibitors. 8.8% of 350,000 active. AID 504332, 2011; note: potency is the fitted concentration of half-maximal effect; % is set by controls: 0 for no effect and ±100 for the full control effect; nearly all actives have a fitted effect of over 75% in size
Target sequence (Q96KQ7 913-1193 limits assumed): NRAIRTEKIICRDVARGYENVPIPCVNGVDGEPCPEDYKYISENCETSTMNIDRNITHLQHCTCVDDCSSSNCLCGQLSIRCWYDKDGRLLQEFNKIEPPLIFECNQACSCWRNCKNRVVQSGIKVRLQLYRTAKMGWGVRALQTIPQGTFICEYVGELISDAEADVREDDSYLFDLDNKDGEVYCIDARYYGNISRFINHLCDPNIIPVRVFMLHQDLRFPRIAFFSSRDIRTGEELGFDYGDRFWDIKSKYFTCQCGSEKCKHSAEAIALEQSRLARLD
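Chemiluminescent proximity detection of H3K9 monomethylation, read after 10 min bead incubation in the dark. Reaction: 20 nM G9a, 500 nM biotin-H3K9 peptide, 20 uM SAM cofactor, 2 h, room temperature, following 15 min enzyme-compound preincubation.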
ALDH1A1 inh – qHTS Assay for Inhibitors of Aldehyde Dehydrogenase 1 (ALDH1A1) | AID 1030, 2008 | Purified ALDH1A1, NADH fluorescence, propionaldehyde substrate | 7.3% of 220,000 active | Potency, µM (top dose mostly 75.3 µM), for the others: at the top dose activity, negative = inhibition, hits mostly inhibitors; active = well fitted inhibition curve with a large enough effect, not every such curve was filed as active; inconclusive = small, poorly fitted or top-dose-only effect, or another doubt; inactive = no such curve, though single readings can be large or run the other way;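 note: potency is the fitted concentration of half-maximal effect; plate controls were no enzyme wells and a reference inhibitor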
KDM4E inh – qHTS Assay for Inhibitors of Human Jumonji Domain Containing 2E (JMJD2E); Lysine-specific demethylase 4E (Homo sapiens), B2RXH2; JMJD2E catalytic domain, FDH-coupled NADH fluorescence (FDH is formaldehyde dehydrogenase); Potency, µM (titrated, usually from 57.1 µM), without a hit: at the top dose activity change, negative = inhibition, usual class: inhibitors; 1.6% of 230,000 active; AID 2147, 2009; active = well fitted inhibition curve with a large enough effect, not every such curve was filed as active; inconclusive = small, poorly fitted or top-dose-only effect, or another doubt; inactive = no such curve, though single readings can be large or run the other way;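 note: potency is the fitted concentration of half-maximal effect; 0% = wells with enzyme and -100% = buffer wells without enzyme; nearly all actives have a fitted effect of over 50% in size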
Target sequence (B2RXH2 1-337 limits assumed): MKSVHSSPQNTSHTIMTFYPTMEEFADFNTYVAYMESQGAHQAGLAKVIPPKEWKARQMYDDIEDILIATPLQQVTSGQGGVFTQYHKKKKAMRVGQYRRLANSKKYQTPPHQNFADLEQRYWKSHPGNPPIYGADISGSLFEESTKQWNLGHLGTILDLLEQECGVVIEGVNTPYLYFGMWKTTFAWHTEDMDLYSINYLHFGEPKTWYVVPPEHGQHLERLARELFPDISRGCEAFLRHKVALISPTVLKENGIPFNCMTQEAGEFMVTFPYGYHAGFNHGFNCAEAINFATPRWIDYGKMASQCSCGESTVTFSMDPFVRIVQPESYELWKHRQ
Lamin A splicing – qHTS Assay for Modulators of Lamin A Splicing; HeLa LMNA splicing GFP/RFP minigene ratio, 48 h; Potency, µM (titrated, usually from 46.1 µM), for inactives: at the highest dose ratio change, negative = inhibition, actives largely listed as inhibitors; 0.01% of 200,000 active; AID 1487, 2009; active = well fitted inhibition curve with a large enough effect in the signal ratio, with a control signal flat, not every such curve was filed as active; inconclusive = small, poorly fitted or top-dose-only effect, or effect the other way, or a change in a side signal; the % refers to the signal ratio; note: potency is the fitted concentration of half-maximal effect; % is set by controls: 0 for no effect and ±100 for the full control effect
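S3 HeLa cells stably expressing lamin A-EGFP splicing minigene plus DsRed2, 600 cells/well, 48 h compound exposure at 37C. Laser-scanning cytometry; analysed as GFP (500-530 nm)/RFP (575-640 nm) total intensity ratio; 0.5% DMSO vehicle.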
Starred values were filed as active, the others as inactive; ? = inconclusive; . = no result given; [ ] = remark or other dose. An excerpt weighted towards active compounds, which were near 13% of everything screened. Unless noted, calls come from the whole dose curve; as a rule, active = well fitted curve in the direction sought with a large enough effect; inconclusive = small, poorly fitted or top-dose-only effect, or another doubt; inactive = no such curve, though single readings can be large; an effect the other way counts as inactive or inconclusive.

SMILES | miR-21 act | Sfp inh | G9a inh | ALDH1A1 inh | KDM4E inh | Lamin A splicing
CCOC(=O)NC(N(O)c1cccc(Cl)c1)C(Cl)(Cl)Cl (stereo unspecified) | 3.7% | 11.2µM* | 39.8µM* | 8.91µM* | -0.6% | .
O=C(O)c1ccccc1C(=O)c1cccc2ccccc12 | 1.5% | 11.6% | 17.2% | . | . | .
O=[N+]([O-])c1ccccc1/C=N/n1c(-c2cccnc2)n[nH]c1=S | -6.1% | ? | 2.51µM* | ? | -4.4% | ?
S=c1[nH]nc(-c2cccc(Cl)c2)n1CCN1CCCCC1 | 1.3% | -15.5% | ? | -2.9% | 6.3% | -3.6%
Cc1ccccc1OCCN1CCCC1 | -4.4% | -17.9% | . | . | . | .
O=S(=O)(Nc1ccc(F)cc1)c1cccc2nsnc12 | -1.2% | 7.1% | 19.1% | . | . | .
CN(Cc1ccc(Cl)cc1)C(=O)CCl | ? | 9.5% | ? | 0.501µM* | -3.9% | .
CCOC(=O)C1=C(CS(=O)(=O)c2ccc(F)c(C)c2)NC(=O)NC1c1ccccc1OC (stereo unspecified) | 7.0% | . | 2.7%[59 µM] | . | . | .
CCCc1cc(SCC(=O)Nc2c(C)n(C)n(-c3ccccc3)c2=O)n2c(nc3ccccc32)c1C#N | 5.2% | ? | 7.94µM* | 5.8% | 4.9% | 2.9%
CCN1CCN(c2nc3c(C)cccn3c(=O)c2/C=C(\C#N)C(=O)NC)CC1 | -3.3% | 7.9% | 1.7%[2.33 µM] | . | . | .
CC(NCc1ccc(F)cc1)C(=O)NC1CCCCC1 (stereo unspecified) | -29.6% | 0.6% | . | 3.4% | -7.1% | 5.4%[46 µM]
CCc1cc2c(NC(C(=O)O)C(C)C)ncnc2s1 (stereo unspecified) | -7.7% | 20.2% | -6.0% | 15.8µM* | -7.5% | 7.5%
COc1ccc2cc(S(=O)(=O)NCc3cccnc3)ccc2c1 | 0.0% | 14.4% | 1.0% | . | . | .
Cc1occc1C(=O)N1CCCC(Nc2ccc(C(C)C)cc2)C1 (stereo unspecified) | 5.8% | 10.0% | 39.8µM* | . | . | .
C=CCc1c(C)nc(SCc2nc3ccccc3c(=O)[nH]2)[nH]c1=O | -12.9% | ? | -32.1%[12.7 µM] | 14.1µM* | 3.2% | -18.5%
c1cc2c(cc1C1CCCCC1)c1c3n2CCCNC3CCC1 (stereo unspecified) | ? | 31.6µM* | 17.8µM* | -9.5% | -0.5% | ?
CCOC(=O)N1CCN(c2nc3c(C)cccn3c(=O)c2C=O)CC1 | -3.6% | 6.2% | 0.3% | . | . | .
Cc1ccc(N(CC(=O)NCc2ccc(Cl)cc2)S(C)(=O)=O)cc1 | -17.0% | 10.5% | -10.8% | . | . | .
COCCn1cnc2c(c1=O)c1nc3ccccc3nc1n2/N=C/c1ccco1 | 3.7% | 1.0% | . | . | -12.1% | .
O=C(Nc1ccccc1C(F)(F)F)c1ccsc1 | -0.8% | 0.8% | 47.1% | . | . | .
COc1ccc2c(-c3ccccc3)cc(N3CCOCC3)nc2c1 | -4.1% | ? | 2.24µM* | ? | ? | 9.8%
CCOc1ccc(NCC2CCOC(C)(C)C2)cc1 (stereo unspecified) | -29.0% | -0.6% | 7.08µM* | ? | 20µM* | -1.8%
CCCCc1nc(NCCN2CCOCC2)c(C#N)c2c1COC(C)(C)C2 | -7.4% | -7.8% | -26.1%[12.7 µM] | 11.2µM* | ? | 2.7%
CC(=O)NCCNc1nc(-c2c(C)noc2C)nc2ccccc12 | . | 29.5% | -40.5%[0.501 µM] | 13.3% | . | -17.8%
CC(=O)c1ccc(NC(=O)CSc2nnc(Cc3cccn3C)n2-c2ccc(F)cc2)cc1 | 3.3% | -8.7% | 50.1µM* | 12.6µM* | 0.8% | 1.3%
Cc1cc(-c2nnc3n2N=C(c2ccc(-c4ccccc4)cc2)CS3)n[nH]1 | 4.8% | -4.5% | ? | ? | -8.8% | ?
